Inconclusive results are not listed. A number with no mark means an inactive call. The source made the active and inactive calls. Unless noted, calls come from the whole dose curve; as a rule, active = well fitted curve in the direction sought with a large enough effect; inconclusive = small, poorly fitted or top-dose-only effect, or another doubt; inactive = no such curve, though single readings can be large; an effect the other way counts as inactive or inconclusive.

This passage reports Potency and viability results from PubChem BioAssay (NCATS).

Experiment [1] has as its target Aldehyde dehydrogenase, mitochondrial (Homo sapiens) (UniProt P05091). Nature of the experiment: qHTS for Inhibitors of the Aldehyde Dehydrogenase Family (ALDH2) Confirmatory screens (AID 2061303; active = well fitted inhibition curve with a large enough effect; title and protocol of this record describe different tests; note: nearly all actives have a fitted effect of over 45% in size; note: potency is the fitted concentration of half-maximal effect). As to conditions: ALDH inhibition qHTS; series mostly up to 45.4 µM.
Experiment [2] is described as follows: qHTS for Inhibitors of the Aldehyde Dehydrogenase Family (ALDH1A2, ALDH1A3, ALDH2, ALDH3A1) (AID 2061307). For Potency: test system not described further here; potency is the fitted concentration of half-maximal effect. Note: nearly all actives have a fitted effect of over 50% in size. As to conditions: ALDH inhibition qHTS; series mostly up to 50.3 µM.
Experiment [3] has as its target Aldehyde dehydrogenase, mitochondrial (Homo sapiens) (UniProt P05091). The experiment can be described thus: qHTS for Inhibitors of the Aldehyde Dehydrogenase Family (ALDH2) Primary screen (AID 2061308).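 Note: plate controls were vehicle for no effect and reference inhibitor for full effect; nearly all actives have a fitted effect of over 55% in size.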 As to conditions: ALDH2 enzyme inhibition qHTS, 1536-well; series mostly up to 56 µM.
In experiment [4] the target is Retinal dehydrogenase 2 (Homo sapiens) (UniProt O94788). Nature of the experiment: qHTS for Inhibitors of the Aldehyde Dehydrogenase Family (ALDH1A2) Confirmation screens (AID 2061314). Note: nearly all actives have a fitted effect of over 65% in size. Note: potency is the fitted concentration of half-maximal effect. The conditions noted are these: ALDH1A2 enzyme inhibition qHTS confirmation; series mostly up to 45.9 µM.
Experiment [5] has as its target Retinaldehyde dehydrogenase 3 (Homo sapiens) (UniProt P47895). Nature of the experiment: qHTS for Inhibitors of the Aldehyde Dehydrogenase Family (ALDH1A3) Primary screen (AID 2061315).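 Note: plate controls were DMSO vehicle for no effect and reference inhibitor for full effect.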 As to conditions: ALDH inhibition qHTS; series mostly up to 56 µM.
For experiment [6] the target is unchanged. The experiment can be described thus: qHTS for Inhibitors of the Aldehyde Dehydrogenase Family (ALDH1A3) Confirmatory screens (AID 2061311). Note: nearly all actives have a fitted effect of over 60% in size. As to conditions: ALDH inhibition qHTS; series mostly up to 46 µM.
The target of experiment [7] is Aldehyde dehydrogenase 1A1 (Homo sapiens) (UniProt P00352). The experiment can be described thus: qHTS for Inhibitors of the Aldehyde Dehydrogenase Family (ALDH1A1) Confirmatory screens (AID 2061316). Note: nearly all actives have a fitted effect of over 65% in size. Note: potency is the fitted concentration of half-maximal effect. As to conditions: ALDH inhibition qHTS; series mostly up to 47.3 µM.
The nature of experiment [8]: BET inhibitor-based combinations targeting novel dependencies in MECOM-rearranged (r) AML: SET-2 cell line (AID 2202231).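 Note: plate controls were DMSO treated cells for no effect and wells without cells for full effect; nearly all actives have a fitted effect of over 35% in size.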 As to conditions: SET-2 AML cells viability, CellTiter-Glo luminescence, 48 h; viability: active compounds read low, concentration not given here. The procedure, abridged:
(§1)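 A 48 hr incubation preceded viability reading by CellTiter-Glo, with 15 min room-temperature development. Dose series had 11 points; normalization used DMSO and empty wells; AUC was computed and mean-centered per line as Z-AUC.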

The nature of experiment [9]: BET inhibitor-based combinations targeting novel dependencies in MECOM-rearranged (r) AML: OCI-AML3 cell line (AID 2202232).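 Note: plate controls were DMSO vehicle wells for no effect and wells without cells for full effect; nearly all actives have a fitted effect of over 35% in size.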 The conditions noted are these: CellTiter-Glo luminescence, 48 h; Potency: OCI-AML3 viability; series mostly up to 46 µM. The procedure, abridged: as §1
Experiment [10] can be described thus: BET inhibitor-based combinations targeting novel dependencies in MECOM-rearranged (r) AML: UCSD-AML1 cell line (AID 2202235).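 Note: plate controls were DMSO vehicle wells for no effect and blank wells for full effect; nearly all actives have a fitted effect of over 40% in size.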 As to conditions: UCSD-AML1 AML cells viability, CellTiter-Glo, 48 h; series mostly up to 46 µM. In a few lines:
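Each compound is tested in an 11-point concentration series against 500 seeded cells/well for 48 hr. The luminescent viability signal is normalized to DMSO and blank wells, then reduced to AUC and a cell-line-centred Z-AUC.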

Experiment [11] is described as follows: BET inhibitor-based combinations targeting novel dependencies in MECOM-rearranged (r) AML: AML-191 cell line (AID 2202236;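 note: plate controls were vehicle wells for no effect and wells without cells for full effect; nearly all actives have a fitted effect of over 35% in size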). The conditions noted are these: AML-191 viability, CellTiter-Glo luminescence, 48 h; series mostly up to 46 µM. In a few lines: as §1
The nature of experiment [12]: BET inhibitor-based combinations targeting novel dependencies in MECOM-rearranged (r) AML: AML-194 cell line (AID 2202237;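 note: plate controls were vehicle wells for no effect and wells without cells for full effect; nearly all actives have a fitted effect of over 40% in size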). As to conditions: AML-194 (MECOM-r AML) viability, CellTiter-Glo, 48 h; series mostly up to 46 µM. In a few lines: as §1

With `COc1ccc(C2Nc3ccccc3C(=O)N2Cc2ccccc2)cc1COc1ccc(C(N)=O)cc1` (stereo not drawn), the Potency in [1] is 5.62 µM (active); in [2], 2.83 µM (active); in experiment [4] it was 14.1 µM (active). Further, the Potency entry in experiment [3] and in [5] was “inactive” in each case.

With `Cc1ccc(C)c(SC2=NS(=O)(=O)c3ccccc32)c1`, the Potency result in experiment [1], in experiment [2], in experiment [3], in experiment [6], in experiment [5] and in experiment [7] was “inactive” in each case.

As for `O=C(Cc1ccc(Cl)c(Cl)c1)Nc1ccc(S(=O)(=O)O)cc1`, the Potency result in [1], in experiment [2], in experiment [3], in experiment [4], in [5] and in [7] was “inactive” each time.

With `Cc1c(Cl)cccc1NS(=O)(=O)c1cc2c(cc1Cl)CCC(=O)N2`, the Potency result in experiment [1], in experiment [2], in experiment [3], in experiment [5] and in [7] was “inactive” in each case. The Potency in experiment [4] was 12.7 µM (active).

In the case of `CC(C)c1ccccc1-c1nc2c(c(NCc3ccc(-c4cccnc4)cc3)n1)CCNC2`, the Potency result in experiment [1], in experiment [2], in experiment [3], in experiment [4], in [5] and in experiment [7] was “inactive” throughout.

Take `NC(=O)C[C@H](N)C(=O)Nc1ccc(Cl)cc1C(=O)c1ccc[nH]1`: the Potency entry in [1], in experiment [2], in experiment [3], in [4], in experiment [5] and in [7] was “inactive” each time.

As to `O=C(/C=C/c1ccc2c(c1)OCO2)Nc1cccc([S+](=O)([O-])Nc2ccccc2F)c1`, the Potency entry in experiment [1], in experiment [2], in [3], in [4], in [5] and in [7] was “inactive” each time.

As to `COc1ccc(C2Nc3ccccc3C(=O)N2Cc2ccccc2)cc1COc1cccc(C(F)(F)F)c1` (stereo not drawn), the Potency result in experiment [1], in [2], in [3], in experiment [5] and in experiment [7] was “inactive” each time. Moreover, the Potency in [4] is 20.1 µM (active).

On to `CC(=O)Nc1ccc(OC2=NS(=O)(=O)c3ccccc32)cc1`, for which the Potency result in experiment [1], in experiment [2], in experiment [3], in [4], in experiment [5] and in experiment [7] was “inactive” each time.

Regarding `CC(=O)N1CCN(C(=S)Nc2cc(C)ccn2)CC1`, the Potency result in experiment [1], in [2], in experiment [3], in [4] and in experiment [5] was “inactive” in each case.

On to `O=C(Nc1ncc(Cc2ccc(C(F)(F)F)cc2)s1)c1ncc(-c2ccccc2)[nH]1`, for which the Potency result in experiment [1], in experiment [2], in [3], in [4] and in [5] was “inactive” in each case.

`O=C(Nc1ccc(Cl)c(Cl)c1)Nc1ccc(-c2ccncc2)s1`: the Potency result in [1], in experiment [2], in experiment [3], in experiment [4] and in experiment [5] was “inactive” in each case. In experiment [7], the Potency was 8.96 µM (active).

Regarding `Nc1ccc2c(c1)S(=O)(=O)NC2=O`, the Potency entry in experiment [1], in experiment [2], in experiment [3], in [4], in experiment [5] and in experiment [7] was “inactive” in each case.

Turning to `COc1ccc(CCCN2CCC(COC(c3ccccc3)c3ccccc3)CC2)cc1`, the Potency entry in experiment [1], in experiment [2], in experiment [3], in experiment [4], in experiment [5] and in [7] was “inactive” in each case.

Take `CC1(C)CC2CC(C)(CN2S(=O)(=O)c2ccc(C(=O)Nc3cccc(S(=O)(=O)N4CCOCC4)c3)cc2)C1` (stereo not drawn): the Potency in experiment [1] is 0.355 µM (active); in experiment [2], 0.447 µM (active); in experiment [4], 8.96 µM (active). Moreover, the Potency result in experiment [3], in [5] and in [7] was “inactive” throughout.

As for `O=C(CCCc1ccc2cccnc2n1)NCc1cc(-c2ccc(F)c(C(F)(F)F)c2)no1`, the Potency result in [1], in experiment [2], in experiment [3], in [4], in [5] and in experiment [7] was “inactive” throughout. Besides, the Potency entry in experiment [9], in [10], in experiment [11] and in [12] was “inactive” in each case. Moreover, the viability in experiment [8] is 106%.

On to `COc1cc([C@@H](O[C@@H]2O[C@H](CO)[C@@H](O)[C@H](O)[C@H]2O)[C@@H]2CO[C@H](c3ccc(O)c(OC)c3)[C@H]2CO)ccc1O`, for which the Potency entry in experiment [1], in experiment [2], in experiment [3], in experiment [4] and in experiment [7] was “inactive” in each case.

For `CCCc1nnc(-c2cnn(C)c2N)n1CCCn1ccnc1`, the Potency entry in experiment [1], in [2], in experiment [3], in [4], in experiment [5] and in experiment [7] was “inactive” throughout.

Regarding `O=[N+]([O-])c1ccccc1CSc1nc2ncc(Br)cc2[nH]1`, the Potency entry in experiment [1], in experiment [2], in experiment [3], in [4] and in [5] was “inactive” in each case. Also, the Potency in [7] is 12.7 µM (active).

`NC1CCN(c2nc(-c3ccc(Br)cc3)cs2)CC1`: the Potency result in experiment [1], in [2], in experiment [3], in experiment [4], in [5] and in experiment [7] was “inactive” throughout.

For `Cc1nnc(-c2cnn(C)c2N)n1CCc1ccccc1`, the Potency result in experiment [1], in [2], in experiment [3], in [4], in experiment [5] and in experiment [7] was “inactive” in each case.

As for `CCc1c(C)sc(NC(=O)C2CCCCC2C(=O)O)c1C(N)=O` (stereo not drawn), the Potency result in [1], in experiment [2], in experiment [3], in experiment [4] and in experiment [5] was “inactive” in each case.

Turning to `CC1CC(O)CC(C)(C)C1(O)CCO` (stereo not drawn), the Potency result in experiment [1], in experiment [2], in experiment [3], in [4] and in [7] was “inactive” in each case.

On to `O=C(O)c1cccc(S(=O)(=O)Nc2nccs2)c1`, for which the Potency result in experiment [1], in experiment [2], in [3], in [4] and in experiment [7] was “inactive” throughout.

Regarding `O=C(O)c1ccc(-n2cccc2/C=C2\SC(=O)N(Cc3ccccc3Cl)C2=O)cc1`, the Potency result in experiment [1], in [3] and in experiment [5] was “inactive” each time. The Potency in experiment [2] is 7.12 µM (active); in experiment [4], 5.65 µM (active).

Take `Cc1ccc(OCCn2c(CCNC(=O)c3cccs3)nc3ccccc32)cc1`: the Potency result in experiment [1], in experiment [2], in experiment [3] and in [5] was “inactive” in each case. Besides, the Potency in [4] is 31.8 µM (active); in [7] it was 12.7 µM (active).

For the molecule `COc1ccc(CN(Cc2ccccc2)C(=O)c2ccccc2O)cc1`, the Potency result in experiment [1], in experiment [2], in experiment [3], in experiment [4] and in [5] was “inactive” throughout.
